Tgondii IFNg: T. gondii growth inhibition with IFN-gamma, primary screen, cell-based | AID 1259416, 2018 | activity change, negative = inhibition, % (concentration not given with the values) | Toxoplasma gondii growth in IFN-gamma-treated host cells; stronger effect = lower value | hit rate 3.8% among 69,000; in the data active = activity change below about -70%, passing the limit was not always enough;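 also: host cells are HeLa cells infected with Toxoplasma gondii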
An asterisk follows results filed as active; i = inactive; ! = not active in a repeat. The entries come from a sample that favours hits as a whole.

SMILES | Tgondii IFNg
COc1ccc(Nc2cc(C)nc3ccc(C)cc23)cc1 | -97.3*
c1csc(-c2nccn2Cc2ccc3nsnc3c2)c1 | 2.2
CCc1ccccc1-c1ccc2cc[nH]c(=O)c2c1 | 1.6
O=C1C[C@@H](c2ccccc2)Oc2cc(O)cc(O)c21 | 1.5
CN1C(=O)C2(CCN(C(=O)c3ccco3)CC2)c2ccccc21 | -42.8
O=C(Nc1nccc2ccccc12)c1cccc(CN2CCCC(CO)C2)c1 (stereo unspecified) | 31.2
COc1ccc(-c2nc(C)c(CCNS(=O)(=O)c3ccc(I)cc3)s2)cc1OC | i
CC(C)CNC(=O)c1nc2c(s1)CCN(C(=O)NCc1ccccc1)CC2 | -84.0*
CCN(CCNS(=O)(=O)c1ccc2[nH]c(=O)ccc2c1)Cc1ccccc1 | -28.8
COCC(=O)N1CCc2c([nH]c3ccccc23)C1c1ccc(C)cc1 (stereo unspecified) | 272.2
CN(C)CCN(Cc1cccnc1)Cc1cncn1Cc1ccccc1 | 13.7
O=C(Cn1ncc2c(N3CCN(c4ccccn4)CC3)ncnc21)N1CCCCCC1 | -10.4
Cc1[nH]c2ccccc2c1CCNCc1ccc(/C=C/C(=O)NO)cc1 | -81.6*!
CC(C)NC(=O)N[C@@H]1CC[C@@H](CC(=O)NCCCN(C)C)O[C@H]1CO | -1.4
COC(=O)c1cc(C2CC2)nc2c1c(=O)n(Cc1nc(-c3cccc(Cl)c3)oc1C)c(=O)n2C | -12.1
Cc1nc(CN2C(=O)C[C@H]3[C@H]2CCN3Cc2ccoc2)cs1 | 1.8
Cc1ccccc1S(=O)(=O)N1CC[C@@H]2[C@@H](CO)N(C)c3ccc(-c4cccc(F)c4)cc3[C@@H]21 | -66.6
CC(=O)C(Sc1nccc(-c2cccnc2)n1)C(C)=O | -57.8
Nc1ncccc1CN1CCCC1c1nc(-c2ccccc2)no1 (stereo unspecified) | 5.6
CN1CCN(CCCN2c3ccccc3Sc3ccc(C(F)(F)F)cc32)CC1 | -79.8*!
O=C(NCCc1c[nH]c2ccc(Cl)cc12)c1cccs1 | 11.0
COc1ccc(/C=C2\CC/C(=C\c3ccc(OC)c(OC)c3)C2=O)cc1OC | 7.4
O=C(NC1CCN(Cc2ccccn2)CC1)c1ccc(N2CCCCC2)cc1 | -2.7
COc1ccc(OCC(=O)N2CCC3(CC2)Nc2ccccc2-n2cccc23)cc1 | 22.9
COc1cc(NC(=O)c2cncc(Br)c2)c(OC)cc1Cl | 3.5
SMILES | Tgondii IFNg
CCN(C(=O)c1cc2cccnc2n(Cc2ccccc2)c1=O)c1cccc(C)c1 | -16.4
CN1C(=O)CCc2cc(NS(=O)(=O)c3cccc(Cl)c3)ccc21 | -12.4
CC(C)(C)c1ccc(-c2noc(CCOc3ccc(F)cc3)n2)cc1 | 33.6
CN(C)C(=O)c1cc2c(nc1NCC1CC1)CCN(c1ncc(F)cn1)CC2 | -0.8
COc1cccnc1C(=O)N1CCOC(c2ccc(Cl)c(Cl)c2)C1 (stereo unspecified) | -6.2
CN(C/C=C/c1ccco1)Cc1cc(-c2cccnc2)no1 | 14.3
Cc1oc(C2CCN(C(=O)Nc3cccc(F)c3C)CC2)nc1C(=O)N1CCCC1 | -81.3*
CC(C)N(C)Cc1nnc2n1CCN(C(=O)c1ccn[nH]1)C2 | 0.8
Cn1ccc(-c2cc(C(=O)Cc3ccccn3)c3ccccn23)n1 | 1.5
c1ccc2c3c([nH]c2c1)C(C1CCCCC1)N(Cc1ccn[nH]1)CC3 (stereo unspecified) | 13.8
Cc1ccc(-c2cc(CN3CCCCC3c3ccccn3)on2)cc1 (stereo unspecified) | -8.1
CCCn1nnnc1SCC(=O)NCc1ccc(OC)cc1 | 4.3
Cc1oc(C2CCN(S(=O)(=O)c3cccs3)CC2)nc1C(=O)N1CCCC1 | 57.8
OC1=C(O)c2nc3cc(C(F)(F)F)ccc3nc21 | 27.4
O=c1c2ccccc2oc2ccc(Cl)cc12 | 150.2
Cc1ccc(C)c(-c2[nH]ncc2CN(C)Cc2cnn(C)c2C)c1 | -1.1
Cc1cc2c(cc1O)NC(=O)CC2c1cc(C(C)(C)C)n[nH]1 (stereo unspecified) | -5.5
CN(C)C(=O)[C@H]1C[C@@H]2CCN(S(C)(=O)=O)C[C@H]2O1 | -2.3
CN(C)CC/C=C1/c2ccccc2COc2ccccc21 | 16.0
O=C(NCC(F)F)C1(Oc2ccc(Cl)cc2)CCNCC1 | 0.3
Cc1cccc(CNc2nc(-c3nnc(-c4ccc(F)cc4)o3)nc3ccccc23)c1 | -101.0*
Cc1ccc(NC(=O)c2c(O)c3cccnc3n(-c3cccc(F)c3)c2=O)cc1 | 53.9
CN(Cc1cc2n(n1)CCNC2)Cc1noc2c1CCCC2 | 0.8
Cc1ccccc1-c1ncc(CN(C)CC2(CO)CCOCC2)s1 | -37.9
C[C@@H]1CN([C@@H](C)CO)C(=O)c2cc(/C=C/c3ccccc3)cnc2O[C@@H]1CN(C)S(=O)(=O)c1ccccc1F | -7.4
SMILES | Tgondii IFNg
CCc1ccc(S(=O)(=O)N2CCC3(CCCN(Cc4c(C)noc4C)C3)C2)cc1 (stereo unspecified) | -71.8*
C[C@@H]1CN([C@H](C)CO)C(=O)c2cccc(NS(C)(=O)=O)c2O[C@@H]1CN(C)Cc1ccc(-c2ccccc2)cc1 | -55.4
O=C1CN2Cc3c(ccc(Cl)c3Cl)N=C2N1 | -82.8*!
COC(=O)c1ccc(NC(=O)CSc2nnc3c(n2)[nH]c2ccc(F)cc23)cc1 | -70.4*
CCCc1nnc(C(=O)N2CC[C@H](O)[C@@H](O)C2)o1 | -49.2
CCc1ccc(NC(=O)N2CCN(Cc3nc(-c4cccc(Cl)c4)oc3C)CC2)cc1 | 2.4
COCC(NCC(=O)Nc1ccc(Cl)c(C)c1)c1ccnn1C (stereo unspecified) | -5.0
CNc1cc(C(=O)N2CCCN(Cc3ccc(F)cc3)C(C(C)C)C2)ccn1 (stereo unspecified) | -2.8
CC1=NN(C2CCS(=O)(=O)C2)C(=O)C1(Sc1ccccc1)Sc1ccccc1 (stereo unspecified) | -93.0*
CCN1c2cc(C)ccc2-n2cccc2C12CCN(C(=O)NCc1ccccc1)CC2 | 59.8
CCC(C(=O)N1CCN(c2ccccn2)CC1)n1c2ccccc2c2cnn(C)c(=O)c21 (stereo unspecified) | -73.2*
COCCN1C(=O)CCc2cc(NS(=O)(=O)c3ccccc3)ccc21 | -27.2
O=C(Nc1nccs1)c1cn(-c2ccccc2)nc1-c1cccnc1 | -29.3
COc1ccc(C(NC(=O)c2ccccc2)NC(=O)c2ccccc2)cc1 | -4.3
O=C(Nc1ccc(F)cc1)Nc1nc(SCc2ccc(F)cc2)ns1 | -110.0*

Source: PubChem BioAssay (Broad Institute)
